Laboratory results as given in ChEMBL document CHEMBL4513216, “Probing the Open Global Health Chemical Diversity Library for Multistage-Active Starting Points for Next-Generation Antimalarials” (ACS Infect Dis, 2020).
The whole screen tested about 69,000 compounds, of which about 8,600 (12%) showed an effect of 50% or more. The sample holds strong results, similar compounds and a random draw of the others, so the mix is not that of the screen.

tested on: Plasmodium berghei; test: Screen against P. berghei liver stage (PbLuc), transformed with Luciferase, at 10uM; assay type: functional, HepG2; settings: tested at 10 uM

`Cc1nc(NCC2CC2)nc2c1COCC21CCN(C(=O)NC(C)C)C1` (stereo not given) was tested. Which INHIBITION did it give?
Its INHIBITION is 29.9%.

`CC(C)Oc1ncccc1CNC(=O)Nc1ccccn1` was tested. Which INHIBITION did it give?
Its INHIBITION is -17.6%.

With `O=C(NCCc1nncn1C1CC1)C1SCCc2ccccc21` (stereo not given) as the compound, how does the INHIBITION read?
Its INHIBITION is -4.13%.

`O=C(Cc1cccc(F)c1)NC1CCCc2cn[nH]c21` (stereo not given) was tested. Which INHIBITION did it give?
The INHIBITION was 18.7%.

Which INHIBITION does the source give for `CCc1nc(C2CCCN2Cc2nc(C(C)(C)C)no2)no1` (stereo not given) here?
The INHIBITION was 71.2%.

With `CCN(Cc1ccc(O)c(C(=O)O)c1)CC1CCCO1` (stereo not given) as the compound, how does the INHIBITION read?
The INHIBITION was 42.3%.

`Cc1nccn1C1CCCN(C(=O)c2ccc(N(C)C)nn2)C1` (stereo not given) was tested. Which INHIBITION did it give?
Its INHIBITION is -22.9%.

`COc1ccc(C(=O)NCCN2CCC(c3cccs3)CC2)cc1OC` was tested. Which INHIBITION did it give?
The INHIBITION was 17.1%.

For `O=C(NCc1cccs1)c1nc2c(o1)CN(CC1CC1)C2`, which INHIBITION is on record?
The INHIBITION was -31.4%.

`COc1cccc(CNc2cccnc2-n2cccn2)c1OC` was tested. Which INHIBITION did it give?
The INHIBITION was 17.3%.

With `O=C(NCC1(O)CCC1)c1c(O)cc(Cl)cc1Cl` as the compound, how does the INHIBITION read?
The INHIBITION was 31%.

`Cc1ccc(NC2CCN(C(=O)c3cncnc3C)CC2)nn1` was tested. Which INHIBITION did it give?
Its INHIBITION is -17.22%.

Which INHIBITION does the source give for `N#Cc1ccccc1C(=O)N1C[C@@H]2CC[C@H]1CN(Cc1ccccc1)C2` here?
Its INHIBITION is 27.6%.

`CNc1nc2c(s1)C(c1c(F)cccc1Cl)CC(=O)N2` (stereo not given) was tested. Which INHIBITION did it give?
Its INHIBITION is 3.95%.

How did the INHIBITION turn out when `COc1ccc(NC(=O)C2OC(c3cccs3)=NN2C(C)=O)cc1` (stereo not given) was run?
Its INHIBITION is 28.3%.

Which INHIBITION does the source give for `Cc1ccc(CN(CCCn2ccnc2)Cc2cnn(C)c2)s1` here?
The INHIBITION was 24.4%.

How did the INHIBITION turn out when `COc1cccc(CCC2CCCN(C(=O)c3ccc(OC)o3)C2)c1` (stereo not given) was run?
Its INHIBITION is 68.3%.

`c1ccc(N2CCC(OCC3CCCCO3)CC2)nc1` (stereo not given) was tested. Which INHIBITION did it give?
The INHIBITION was 62.9%.

With `Cc1n[nH]c(C)c1Sc1ccccc1NC(=O)N1CCN(C)CC1` as the compound, how does the INHIBITION read?
The INHIBITION was 61.2%.

`CCc1nnc2n1CCN(C(=O)c1cnc(C3CC3)s1)C2` was tested. Which INHIBITION did it give?
Its INHIBITION is 13.9%.

With `Cc1nc(NC2CC(C)(C)NC(C)(C)C2)c2c(n1)c(C)nn2C` as the compound, how does the INHIBITION read?
The INHIBITION was -7.83%.

`O=C(C1CCOCC1)N1CCC2(CC1)CN(c1ccsc1)C(=O)CO2` was tested. Which INHIBITION did it give?
The INHIBITION was 74.2%.

For `c1cc2nccc(CC3CCCN(Cc4c[nH]cn4)CC3)c2cn1` (stereo not given), which INHIBITION is on record?
Its INHIBITION is 75.3%.

Which INHIBITION does the source give for `CN(C(=O)c1ccc2c(c1)nc(N1CC[C@H](O)C1)n2C)C1CCSCC1` here?
Its INHIBITION is -1.04%.

With `COc1ccc(OC)c(C2CCN(C(=O)C3CCC(O)CC3)C2)c1` (stereo not given) as the compound, how does the INHIBITION read?
The INHIBITION was 25.5%.

`Cn1nc(C(=O)NC2CCCCC2)cc1NC(=O)C1CC1` was tested. Which INHIBITION did it give?
Its INHIBITION is 53.5%.

For `CC(=O)N1CCO[C@@H]2CN(S(=O)(=O)c3cccs3)CC[C@@H]2C1`, which INHIBITION is on record?
Its INHIBITION is 21.6%.

With `CN(c1ncc(S(N)(=O)=O)s1)C1CCC1` as the compound, how does the INHIBITION read?
Its INHIBITION is 52.2%.

With `Cc1ccc(-c2ccccc2CC2CNCCNC2=O)c(C)c1` (stereo not given) as the compound, how does the INHIBITION read?
The INHIBITION was 33%.

Which INHIBITION does the source give for `CC(Cn1cccn1)NCc1csc(COc2ccccc2)n1` (stereo not given) here?
Its INHIBITION is -2.53%.

Which INHIBITION does the source give for `CC(C)N1CCCCC1CCn1cnc2cc(C(F)(F)F)ccc2c1=O` (stereo not given) here?
Its INHIBITION is 47.9%.

Which INHIBITION does the source give for `O=C(c1cccnc1)N1CCc2ncnc(C3CCOC3)c2CC1` (stereo not given) here?
The INHIBITION was 25.6%.

For `CN1CCC(c2cccc(Cc3ccc(C(F)(F)F)cc3)n2)CC1`, which INHIBITION is on record?
The INHIBITION was 85.7%.

With `CNC(=O)Cc1ccc(NC(=O)NC2(c3cccc(F)c3)CC2)cc1` as the compound, how does the INHIBITION read?
Its INHIBITION is 9%.

Which INHIBITION does the source give for `COc1cccc(CC(=O)N2CC[C@@H]3[C@H](CC2)N(C)CCS3(=O)=O)c1` here?
The INHIBITION was 45.4%.

`CCNCCC(Cc1ccccc1)c1ccco1` (stereo not given) was tested. Which INHIBITION did it give?
Its INHIBITION is 31.2%.

`COc1cccc(CC(C)NC(=O)NC(C)C)c1` (stereo not given) was tested. Which INHIBITION did it give?
Its INHIBITION is 30.3%.

For `Cc1nccc(C(=O)N2CCCC2c2noc(C(C)C)n2)n1` (stereo not given), which INHIBITION is on record?
The INHIBITION was 22.6%.

How did the INHIBITION turn out when `CCn1cc(C(=O)N2C[C@H]3CC(Oc4ccccc4)C[C@H]3C2)cn1` (stereo not given in full) was run?
The INHIBITION was -17.715%.

How did the INHIBITION turn out when `C[C@]1(O)CN(CC(=O)N2CCCC2)CC[C@@H]1Oc1cccc(F)c1` was run?
The INHIBITION was 41.2%.

With `c1cnc(N2C[C@H]3CCN(CCN4CCCC4)C[C@H]3C2)cn1` as the compound, how does the INHIBITION read?
Its INHIBITION is 57.5%.

With `Cc1nc2c(c(NCCCN3CCOCC3)n1)CCN(C)C2` as the compound, how does the INHIBITION read?
The INHIBITION was 59.7%.

For `CCN1C(=O)C2(CCOCC2)c2cc(NC(=O)COC)ccc21`, which INHIBITION is on record?
Its INHIBITION is -19.8%.

How did the INHIBITION turn out when `CS(=O)(=O)N1CCc2[nH]nc(Cc3cccs3)c2C1` was run?
The INHIBITION was 0.472%.

With `CC(C)c1nnc(NC(=O)N(C)Cc2ccc(C(N)=O)cc2)s1` as the compound, how does the INHIBITION read?
Its INHIBITION is 22.5%.

`c1cnc(Nc2ccc(C3CCCCN3)cn2)cn1` (stereo not given) was tested. Which INHIBITION did it give?
Its INHIBITION is -15.1%.

`COC(=O)CC(c1cccc(OC(F)F)c1)c1oc(C)cc(=O)c1O` (stereo not given) was tested. Which INHIBITION did it give?
The INHIBITION was 21.5%.

Which INHIBITION does the source give for `O=C1N(CC2CC2)CCC12CCN(Cc1ccoc1)CC2` here?
Its INHIBITION is 11.2%.

Which INHIBITION does the source give for `CCC[C@H]1CN(Cc2ccc(N(C)C)nc2)C[C@@H]1NC(=O)CSC` here?
The INHIBITION was 33.1%.

With `CCOC(=O)[C@]12CCCN(Cc3nccs3)C[C@H]1CN(C(C)=O)C2` as the compound, how does the INHIBITION read?
The INHIBITION was -1.64%.

Which INHIBITION does the source give for `Cc1n[nH]c(C)c1C(N)C(=O)NCCc1csc(C(C)C)n1` (stereo not given) here?
Its INHIBITION is -10.8%.

Which INHIBITION does the source give for `Cc1nn(CC(=O)n2cccn2)c(C)c1I` here?
Its INHIBITION is 8.53%.

For `Cc1cc(NC2CCc3ncnn3C2)n2nc(C(F)(F)F)nc2n1` (stereo not given), which INHIBITION is on record?
The INHIBITION was 26.9%.

`CC(C(=O)N1CCOCC1)n1cncn1` (stereo not given) was tested. Which INHIBITION did it give?
Its INHIBITION is -18.8%.

How did the INHIBITION turn out when `Clc1ccccc1CN1CCc2nc(C3CCNCC3)ncc2C1` was run?
Its INHIBITION is 23.2%.

`CCc1nc(C)c(C(=O)NCCNc2ncnc3sccc23)s1` was tested. Which INHIBITION did it give?
The INHIBITION was 93.3%.

For `Cc1cc(-c2ccc(=O)n(C3CCN(S(C)(=O)=O)CC3)n2)c(C)o1`, which INHIBITION is on record?
Its INHIBITION is -8.58%.

With `COCC(=O)N1CC(c2ccnc(Nc3ccc(C)cn3)n2)C1` as the compound, how does the INHIBITION read?
The INHIBITION was 6.32%.

For `COCC(=O)N1CCCC1c1cccc(Cc2ccccc2F)n1` (stereo not given), which INHIBITION is on record?
The INHIBITION was 24.4%.

Which INHIBITION does the source give for `Cc1nnc2ccc(OCCNS(=O)(=O)c3cccs3)nn12` here?
The INHIBITION was 3.13%.

For `Cc1cc(-n2nnc(C(=O)O)c2-c2ccncc2)ccc1F`, which INHIBITION is on record?
Its INHIBITION is 49.9%.

`CN(Cc1ccccc1)C(=O)CS(=O)(=O)Cc1ccc(Cl)c(Cl)c1` was tested. Which INHIBITION did it give?
The INHIBITION was -35.7%.

Which INHIBITION does the source give for `COCc1nc(C(=O)N2CCCC2c2cccs2)cs1` (stereo not given) here?
The INHIBITION was 42%.

How did the INHIBITION turn out when `O=C(CC1CC1)N1CCc2ncc(CN3CCOCC3)n2CC1` was run?
The INHIBITION was 42.7%.

`CN(Cc1cccnc1N)Cc1cccc2ncccc12` was tested. Which INHIBITION did it give?
The INHIBITION was 83%.

For `O=C(c1ccco1)N1CCc2ncnc(Oc3cccnc3)c2CC1`, which INHIBITION is on record?
The INHIBITION was 29%.

Which INHIBITION does the source give for `Cc1ccc(C(=O)NC2CCN(C)CC2)cc1N(C)S(C)(=O)=O` here?
The INHIBITION was 34.2%.

Which INHIBITION does the source give for `CCc1nc(CN2CCOC(CN(CC)c3cccnn3)C2)cs1` (stereo not given) here?
Its INHIBITION is 57%.

For `Cc1noc(C)c1-c1n[nH]c2c1CN(S(=O)(=O)c1cccs1)CC2`, which INHIBITION is on record?
The INHIBITION was 61.8%.

`CN1CCCC1c1cc2cccnc2n1Cc1ccc(F)cc1` (stereo not given) was tested. Which INHIBITION did it give?
The INHIBITION was 30.85%.
